This passage reports growth results from PubChem BioAssay (NCI).

Some test systems named below: DU-145 prostate; K-562 leukemia; MALME-3M melanoma; MDA-MB-231 breast; RXF 393 renal; SF-268 CNS; SF-295 CNS; SF-539 CNS; UACC-257 melanoma; M14 melanoma; HCT-15 colon; HT29 colon; SNB-75 CNS; SNB-19 CNS; U251 CNS; PC-3 prostate; SK-MEL-5 melanoma; UACC-62 melanoma; LOX IMVI melanoma; SK-MEL-28 melanoma.
What all share (test): NCI-60 one-dose screen, 48 h (100 = growth as untreated, 0 = no growth, -100 = all killed)
Common to all, as to conditions: 10 µM unless noted

About 83,000 compounds went through this panel and 20% of them were active in at least one assay; those are over-represented in the sample as a whole.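 Plates (96-well) were seeded with cells, treated with compound at one concentration, and incubated for 48 hours before percent growth was determined.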 Unmarked numbers belong to inactive results. Active and inactive are the calls of the source. The calls were made as follows: active = growth percent below 10; inactive = the rest.

For the compound `COc1ncnc2c(-c3ccccc3)cn(COCc3ccccc3)c12`, the growth is 86.6% in the assay with DU-145 prostate; 29.5% with K-562 leukemia; 51.9% in the assay on MALME-3M melanoma; 56.9% in the assay with MDA-MB-231 breast; 70.3% in the assay on RXF 393 renal; 74.4% with SF-268 CNS. The growth in the assay with SF-295 CNS is 52.6%; in the assay on SF-539 CNS, 84.1%; in the assay on UACC-257 melanoma it was 40%; in the assay with M14 melanoma it was 44.1%; in the assay with HCT-15 colon, 42.6%; with HT29 colon, 47.8%. Besides, the growth with SNB-75 CNS was 99.8%; in the assay on SNB-19 CNS, 78%; in the assay with U251 CNS, 60.1%; with PC-3 prostate it was 25.2%; in the assay on SK-MEL-5 melanoma it was 5.61% (active); with UACC-62 melanoma, 40.4%. The growth with LOX IMVI melanoma was 56%; with SK-MEL-28 melanoma, 77.9%.

Consider `Nc1ccc2c(c1)Cc1cc(NC(=O)C(F)(F)F)ccc1-2`, for which the growth with DU-145 prostate was 99.2%; in the assay with K-562 leukemia, 108%; in the assay with MALME-3M melanoma, 108%; in the assay with MDA-MB-231 breast, 71.2%; in the assay on RXF 393 renal it was 113%; in the assay with SF-268 CNS it was 96.1%. Moreover, the growth in the assay with SF-295 CNS is 99.8%; in the assay on SF-539 CNS it was 97.6%; in the assay on UACC-257 melanoma, 104%; with M14 melanoma, 109%; in the assay with HCT-15 colon, 96.4%; in the assay on HT29 colon it was 90.8%. In addition, the growth in the assay with SNB-75 CNS was 98.6%; in the assay on SNB-19 CNS, 101%; with U251 CNS, 96.2%; in the assay on PC-3 prostate, 99.5%; in the assay with SK-MEL-5 melanoma, 98.4%; in the assay with UACC-62 melanoma, 93.7%. The growth in the assay on LOX IMVI melanoma and in the assay on SK-MEL-28 melanoma was 102% in each case.

With `CC(C)=CC/C=C(/C)[C@H]1CC[C@]2(C)[C@@H]1CC[C@@H]1[C@@]3(C)CCCNC(C)(C)[C@@H]3CC[C@]12C`, the growth was -78.7% [100 µM] (active) in the assay with DU-145 prostate; -19.2% [100 µM] (active) with K-562 leukemia; -78.9% [100 µM] (active) with MALME-3M melanoma; -74.7% [100 µM] (active) with MDA-MB-231 breast; -70.1% [100 µM] (active) with RXF 393 renal; -48% [100 µM] (active) in the assay with SF-268 CNS. For the same compound, the growth was -77.8% [100 µM] (active) with SF-295 CNS; -86% [100 µM] (active) in the assay on SF-539 CNS; -72.3% [100 µM] (active) with UACC-257 melanoma; -58.6% [100 µM] (active) in the assay on M14 melanoma; -53.6% [100 µM] (active) with HCT-15 colon; -64.7% [100 µM] (active) with HT29 colon. Further, the growth with SNB-75 CNS is -84.4% [100 µM] (active); with SNB-19 CNS, -63.1% [100 µM] (active); in the assay with U251 CNS, -63.3% [100 µM] (active); with PC-3 prostate, -65% [100 µM] (active); in the assay with SK-MEL-5 melanoma, -71.2% [100 µM] (active); in the assay with UACC-62 melanoma, -95.2% [100 µM] (active). The growth in the assay on LOX IMVI melanoma is -46% [100 µM] (active); with SK-MEL-28 melanoma it was -87.1% [100 µM] (active).

Consider `CCn1cc(-c2cc(-c3ccc(Cl)cc3)nc(N)n2)c(-c2ccc(Br)cc2)n1`, for which the growth was 99.4% in the assay on DU-145 prostate; 77.4% with K-562 leukemia; 93.8% with MALME-3M melanoma; 60.6% in the assay with MDA-MB-231 breast; 94.8% in the assay with RXF 393 renal; 94.8% in the assay on SF-268 CNS. Further, the growth was 84.3% with SF-295 CNS; 87.3% with SF-539 CNS; 73.5% with UACC-257 melanoma; 74.5% in the assay on M14 melanoma; 64.9% in the assay with HCT-15 colon; 55.8% with HT29 colon. For the same compound, the growth is 82.4% with SNB-75 CNS; 88.7% with SNB-19 CNS; 87% with U251 CNS; 47% in the assay on PC-3 prostate; 90.8% in the assay on SK-MEL-5 melanoma; 60.7% in the assay on UACC-62 melanoma. For the same compound, the growth in the assay on LOX IMVI melanoma is 88.5%; with SK-MEL-28 melanoma, 61.3%.

Take `Nc1cc(NN=C(c2ccc(O)cc2)c2ccc(O)cc2)c([N+](=O)[O-])cc1[N+](=O)[O-]`: the growth with DU-145 prostate was 91.3%; in the assay with K-562 leukemia, 78.4%; with MALME-3M melanoma, 105%; with MDA-MB-231 breast it was 54.4%; in the assay with RXF 393 renal it was -69.9% (active); with SF-268 CNS it was 81.8%. Besides, the growth is 75.8% in the assay with SF-295 CNS; -55.3% (active) in the assay with SF-539 CNS; -60.6% (active) in the assay with UACC-257 melanoma; -52.9% (active) in the assay on M14 melanoma; 4.01% (active) in the assay on HCT-15 colon; 98.4% in the assay with HT29 colon. Besides, the growth with SNB-75 CNS is 78.2%; in the assay on SNB-19 CNS, -22.6% (active); with U251 CNS it was 4.49% (active); in the assay with PC-3 prostate it was 64.2%; in the assay with SK-MEL-5 melanoma, -85.4% (active); in the assay with UACC-62 melanoma, 42.3%. The figures for the growth with LOX IMVI melanoma and in the assay with SK-MEL-28 melanoma were -32.5% (active) and 80.8%, respectively.

For the compound `C#C[C@]1(O)CC[C@H]2[C@@H]3CC=C4c5nc(Nc6ccc(OC)cc6OC)sc5CC[C@]4(C)[C@H]3CC[C@@]21C`, the growth was 39% in the assay with DU-145 prostate; 6.12% (active) with K-562 leukemia; -21.8% (active) with MALME-3M melanoma; 1.72% (active) in the assay with MDA-MB-231 breast; -60% (active) with RXF 393 renal; 4.95% (active) in the assay on SF-268 CNS. The growth in the assay on SF-295 CNS was -66.3% (active); in the assay with SF-539 CNS it was -59.5% (active); in the assay on UACC-257 melanoma, -20.3% (active); in the assay on M14 melanoma it was -41.4% (active); in the assay with HCT-15 colon it was -39.1% (active); with HT29 colon it was -12.8% (active). In addition, the growth in the assay with SNB-75 CNS is -53.6% (active); in the assay on SNB-19 CNS, 31.2%; in the assay with U251 CNS, -2.51% (active); in the assay with PC-3 prostate, -3.17% (active); in the assay on SK-MEL-5 melanoma, -92.2% (active); with UACC-62 melanoma it was -36.8% (active). Further, the growth in the assay on LOX IMVI melanoma was -78.3% (active); in the assay on SK-MEL-28 melanoma, -49.1% (active).

Consider `CC(C)(C)c1cc(C(=O)Nc2cc3ccccc3cc2C(=O)NCCN)cc(C(C)(C)C)c1`, for which the growth in the assay on DU-145 prostate was -96.9% (active); in the assay on K-562 leukemia, -76.9% (active); in the assay on MALME-3M melanoma, -38.1% (active); in the assay on MDA-MB-231 breast, -79.9% (active); with RXF 393 renal, -90.4% (active); with SF-268 CNS, -80.7% (active). The growth in the assay with SF-295 CNS was -85.5% (active); with SF-539 CNS it was -68.8% (active); in the assay with UACC-257 melanoma it was -36.1% (active); in the assay with M14 melanoma, -81.2% (active); with HCT-15 colon, -83.4% (active); with HT29 colon, -79.6% (active). Further, the growth in the assay on SNB-75 CNS was -92.2% (active); in the assay on SNB-19 CNS, -69% (active); with U251 CNS, -85.4% (active); in the assay with PC-3 prostate it was -93% (active); in the assay on SK-MEL-5 melanoma, -39.7% (active); with UACC-62 melanoma it was -69.4% (active). The growth in the assay with LOX IMVI melanoma was -89.9% (active); in the assay on SK-MEL-28 melanoma it was -80.9% (active).

For the compound `CCOc1cccc2c(NC(C)CCCN(CC)CC)c(C)cnc12` (stereo not given), the growth with DU-145 prostate is 110%; in the assay with K-562 leukemia it was 101%; in the assay on MALME-3M melanoma it was 116%; in the assay on MDA-MB-231 breast it was 78.7%; in the assay with RXF 393 renal, 102%; in the assay with SF-268 CNS, 87.6%. For the same compound, the growth in the assay with SF-295 CNS is 109%; in the assay on SF-539 CNS it was 102%; in the assay on UACC-257 melanoma, 108%; in the assay with M14 melanoma it was 104%; in the assay on HCT-15 colon it was 99.1%; in the assay on HT29 colon, 85.1%. Further, the growth in the assay on SNB-75 CNS was 67.9%; with SNB-19 CNS, 102%; with U251 CNS, 103%; with PC-3 prostate, 85.9%; in the assay with SK-MEL-5 melanoma it was 108%; in the assay on UACC-62 melanoma, 108%. In addition, the growth was 90.2% in the assay with LOX IMVI melanoma and 126% with SK-MEL-28 melanoma.
